# High-throughput results as filed in PubChem BioAssay.
# Shown are actives, neighbours in structure and some others; about 12% of the full set was active somewhere.
# BAZ2B inh: blocks human BAZ2B. AlphaScreen BAZ2B-H3K14Ac peptide displacement. AID 504333. Q9UIF8. 4.4% of 360,000 active. Potency, µM (highest dose often 114 µM), without a hit: top-dose activity change, negative = inhibition, most hits filed as inhibitors; also: % is scaled to controls: 0 for no effect and ±100 for the full control effect; nearly all actives have a fitted effect of over 60% in size
#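 Protein-peptide AlphaScreen: BAZ2B 50 nM, b-H3K14Ac 50 nM, 1x PBS pH 7.4 + 0.01% Tween-20. Preincubation 30 min RT; cpd 30 min RT (top 110 uM); beads 20 min RT, light-protected.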
# G9a inh: inhibitors of human histone lysine methyltransferase G9a. Q96KQ7. G9a H3K9 monomethylation, AlphaScreen, 2 h. Potency, µM (series often up to 102 µM), without a hit: at the highest dose activity, negative = inhibition, actives largely listed as inhibitors. 8.8% of 350,000 active. AID 504332; also: % is scaled to controls: 0 for no effect and ±100 for the full control effect; nearly all actives have a fitted effect of over 75% in size
# Target sequence (Q96KQ7 913-1193 limits assumed): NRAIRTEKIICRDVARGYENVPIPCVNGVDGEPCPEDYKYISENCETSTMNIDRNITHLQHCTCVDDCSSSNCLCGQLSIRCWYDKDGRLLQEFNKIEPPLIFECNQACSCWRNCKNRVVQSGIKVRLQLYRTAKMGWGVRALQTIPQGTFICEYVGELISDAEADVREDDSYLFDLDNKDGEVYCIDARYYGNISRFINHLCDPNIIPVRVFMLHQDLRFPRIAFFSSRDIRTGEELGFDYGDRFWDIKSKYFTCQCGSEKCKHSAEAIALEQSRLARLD
#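 Chemiluminescent proximity detection of H3K9 monomethylation, read after 10 min bead incubation in the dark. Reaction: 20 nM G9a, 500 nM biotin-H3K9 peptide, 20 uM SAM cofactor, 2 h, room temperature, following 15 min enzyme-compound preincubation.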
# Sfp inh: Sfp phosphopantetheinyl transferase inhibition; Biochemical Sfp PPTase activity, qHTS; Potency, µM, for the others: largest response in the series, negative = inhibition, most hits filed as inhibitors; 3.5% of 310,000 active; AID 1490;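 also: the enzyme is Sfp with the accession as filed and its product quenches rhodamine fluorescence; 0% = enzyme reaction without inhibitor and -100% = no enzyme wells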
#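 After 15 min at room temperature with compound, 15 nM Sfp received 5 uM rhodamine-CoA plus 12.5 uM BHQ-2-ybbR (50 mM Hepes pH 7.6, 10 mM MgCl2). Rate came from the fluorescence difference over 30 min, ex 525/em 598 nm.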
# TDP1 inh: TDP1 (human) enzyme inhibition. 0.28% of 350,000 active. Q9NUW8. Potency, µM (series often up to 130 µM), inactives show at the top dose activity change, negative = inhibition, most hits filed as inhibitors. recombinant TDP1, AlphaScreen DNA substrate cleavage; also: % is scaled to controls: 0 for no effect and ±100 for the full control effect; nearly all actives have a fitted effect of over 40% in size
#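 Steps: enzyme plus compound, 15 min RT; add biotin/phosphotyrosine-FITC oligonucleotide (15 nM final), react 5 min; add donor/acceptor beads (10 ug/ml final), 10 min; read AlphaScreen. Tdp1 at 1 nM final.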
# HP1b binding inh: HP1-beta chromodomain-methylated histone interaction inhibition; AlphaScreen HP1-beta / biotin-H3K9me3 peptide binding; Potency, µM (doses to about 114 µM), for the others: at the highest dose activity change, negative = inhibition, hits mostly inhibitors; 0.56% of 390,000 active; AID 540317; also: nearly all actives have a fitted effect of over 70% in size
# Target sequence (P83916 whole entry, looked up): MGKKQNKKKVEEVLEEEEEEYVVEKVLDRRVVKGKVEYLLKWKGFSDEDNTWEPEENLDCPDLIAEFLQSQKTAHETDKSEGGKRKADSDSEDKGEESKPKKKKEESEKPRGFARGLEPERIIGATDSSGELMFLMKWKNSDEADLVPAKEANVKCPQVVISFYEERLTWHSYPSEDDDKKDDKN
#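 HP1-beta protein (50 nM final) preincubated 30 min at room temperature with biotinylated H3(1-18)K9me3 peptide (50 nM) in PBS pH 7.4, 0.01% Tween-20, then compound added for 30 min. AlphaScreen streptavidin donor/nickel chelate acceptor beads (10 ug/mL final), 30 min dark, luminescence read.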
# JMJD2A Tudor inh: inhibitors of human JMJD2A Tudor domain; O75164; AlphaScreen JMJD2A-Tudor / H3K4me3 peptide binding; Potency, µM (titrated, usually from 114 µM), without a hit: at the top dose activity change, negative = inhibition, hits mostly inhibitors; 4.4% of 390,000 active; also: % is scaled to controls: 0 for no effect and ±100 for the full control effect; nearly all actives have a fitted effect of over 50% in size
# * hit, by the source's call; ? = inconclusive; / = no result given; [ ] = another dose, or the depositor's remark. Calls follow the shape of the dose curve; as a rule, active = well fitted curve in the direction sought with a large enough effect; inconclusive = small, poorly fitted or top-dose-only effect, or another doubt; inactive = no such curve, though single readings can be large; an effect the other way counts as inactive or inconclusive. Potency is read from the fitted curve at half-maximal effect.
SMILES,BAZ2B inh,G9a inh,Sfp inh,TDP1 inh,HP1b binding inh,JMJD2A Tudor inh
Cc1c(O)ccc(/C(Cc2ccc3ccccc3n2)=N\N)c1O,?,8.91µM*,11.7%,9.9%,10.2%,?
O=C(NC(=S)Nc1ccc(N2CCOCC2)cc1)c1ccc(Cl)cc1,-0.3%,?,-12.2%,3.4%,-12.1%,-10.6%
CN(C)C=NC(=O)c1cc2c(n(-c3ccccc3)c1=O)CC(C)(C)CC2=O,2.2%,-8.3%[59 µM],/,0.9%,23.8%,-12.3%
O=[N+]([O-])c1cc(C(F)(F)F)cc([N+](=O)[O-])c1NCCNC(=S)Nc1ccc(Cl)c(Cl)c1,25.1µM*,/,-5.1%,10.1%,-31.2%,31.6µM*
COc1cccc(-c2cn3nc4c(nc3n2)CCCC4)c1,0.3%,17.8%[59 µM],79.4µM*,2.1%,82.8%,-9.3%
CCOc1ccccc1/C=N/Nc1nc(C)cc(=O)[nH]1,-18.2%,-26.6%,-10.4%,/,43.7%,-21.1%
Cc1ccc(S(=O)(=O)Nc2ccc3c(c2)c2c(n3S(=O)(=O)c3ccc(C)cc3)CCCC2=O)cc1,-22.2%,8.0%[59 µM],15.0%,5.4%,12.5%,-24.7%
N#Cc1c(NC(=O)CCCC(=O)O)sc2c1CCCCC2,23.2%,29.2%[59 µM],56.2µM*,0.0%,9.8%,0.0%
CCSc1nnc(Cc2cc(=O)[nH]c(=O)[nH]2)n1-c1cccc(C)c1,-1.6%,?,1.6%,/,52.0%,-19.9%
COc1ccc(OC)c2c1sc(=NC(=O)C1COc3ccccc3O1)n2C (centres undefined),2.8%,/,6.2%,/,13.4%,-7.2%
C[C@@H]1CC2[C@@H]3CC[C@H]4CC(=O)CC[C@]4(C)C3=CC[C@]2(C)[C@@]1(O)C(=O)CO (some centres undefined),-24.2%,56.2µM*,-7.2%,/,29.2%,-4.1%
Cc1cccc(-c2nc(CCNC(=O)COc3ccccc3)cs2)c1,14.9%,6.3%[59 µM],/,0.0%,29.2%[57 µM],4.5%
CCOc1ccccc1/C=N/N1CCN(Cc2ccccc2)CC1,50.1µM*,/,-24.6%,/,?,56.2µM*
CC(C)(C)OC(=O)NS(=O)(=O)Nc1ccccc1Br,/,/,0.5%,0.3%,-5.5%,35.5µM*
Cc1cc2cc(C(=O)N3CCc4c([nH]c5ccccc45)C3c3ccccn3)ccc2o1 (centres undefined),39.8µM*,?,-18.8%,12.5%,-18.3%,35.5µM*
O=C(NNc1c2ccccc2nc2ccccc12)c1ccccc1Cl,-33.2%,25.8%,7.4%,/,28.4%,-3.1%
CCOCCCn1c(SCC(=O)Nc2ccc(OC)cc2)nc2ccccc2c1=O,0.3%,31.6µM*,50.1µM*,/,-20.7%,0.0%
CCOC(=O)c1c(-n2cnnn2)sc2c1CCCC2,-0.5%,-41.0%,10.0%,0.0%,25.9%,5.7%
CCCCOc1cc(NCc2ccccc2)c2ncn(C(C)C)c2c1,/,/,/,12.0%,?,39.8µM*
COc1ccc(-c2cc(C(=O)Nc3ccccc3)on2)cc1,-14.6%,8.9%,16.4%,4.3%,44.1%,-8.7%
Fc1ccccc1/C=N/N1CCN(Cc2ccccc2Cl)CC1,50.1µM*,22.0%[0.501 µM],?,/,-17.1%,50.1µM*
Cc1cccc(NC(=O)NCC2CC2)c1,-2.0%,2.2%,-13.5%,/,40.0%,-3.5%
Nc1nc(-c2ccc(Br)s2)c(Br)s1,39.8µM*,?,35.5µM*,9.8%,-29.1%,?
